Assay outcomes (PubChem BioAssay)
Most compounds without a hit are left out; they make up all but 3.7% or so of the library.
Mtb betalactam – beta-lactam sensitization of Mtb H37Rv | hit rate 0.27% among 330,000 | inhibition, % at 25 µM | M. tuberculosis H37Rv growth with meropenem, percent inhibition | AID 434955; call rule not given here;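 further: growth measured after seven days incubation then overnight dye step; 0% = bacteria only wells and 100% = bacteria with antibiotic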
Mtb FBA inh – inhibitors of M. tuberculosis fructose-bisphosphate aldolase; inhibition, % at 1 µM; hit rate 2.3% among 360,000; purified M. tuberculosis FBA, fluorescence read-out; P9WQA3;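 further: 0% = vehicle and 100% = reference inhibitor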
GDH-TPI counter-1 – inhibits GDH-TPI coupling enzymes, artifact for Mtb FBA screen; GDH-TPI coupled enzyme counterscreen, NADH absorbance; inhibition, % at 4.8 µM; hit rate 1.2% among 360,000; AID 588335; in the data active means inhibition above about 30%;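 further: 0% = DMSO wells and 100% = wells lacking the enzyme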
FadD28 FP inh – inhibitors of Mycobacterium tuberculosis FadD28 bisubstrate binding | FadD28 bisubstrate probe binding, fluorescence polarization | inhibition, % at 12.5 µM | hit rate 0.22% among 360,000 | AID 588549; in the data active means inhibition above about 8.5%, passing the limit was not always enough; inconclusive means no clear call, values can overlap the other calls
Mtb UGM inh – Mtb UDP-galactopyranose mutase inhibition. purified UGM, fluorescence polarization probe displacement. inhibition, % at 10 µM. hit rate 0.06% among 320,000. AID 504406; in the data active means inhibition above about 10%, passing the limit was not always enough; inconclusive means no clear call, values can overlap the other calls
Target sequence (P9WIQ1 whole entry, looked up): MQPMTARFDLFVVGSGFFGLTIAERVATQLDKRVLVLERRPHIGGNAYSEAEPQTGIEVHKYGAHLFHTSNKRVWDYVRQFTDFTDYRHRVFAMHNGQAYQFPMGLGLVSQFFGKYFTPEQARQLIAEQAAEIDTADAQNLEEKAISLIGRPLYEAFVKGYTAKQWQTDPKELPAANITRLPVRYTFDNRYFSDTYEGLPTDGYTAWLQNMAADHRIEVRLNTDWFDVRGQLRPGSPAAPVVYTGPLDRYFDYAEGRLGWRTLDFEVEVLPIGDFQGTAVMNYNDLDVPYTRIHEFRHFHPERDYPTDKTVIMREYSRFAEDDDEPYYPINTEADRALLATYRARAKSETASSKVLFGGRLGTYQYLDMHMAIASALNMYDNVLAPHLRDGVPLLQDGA
Rv3671c inh – Rv3671c (M. tuberculosis) protease inhibition; inhibition, % at 5.96 µM; AID 2606; P9WHR9; hit rate 0.048% among 320,000; in the data active means inhibition above about 38%;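 further: extracellular domain of Rv3671c used as enzyme; 0% = enzyme with DMSO and 100% = no enzyme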
Mtb FBA confirm – confirmation of M. tuberculosis fructose-bisphosphate aldolase inhibitors | AID 651616 | inhibition, % at 1 µM | shares compounds with Mtb FBA inh | hit rate 78% among 5,600 | purified M. tuberculosis FBA, fluorescence read-out;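 further: 0% = vehicle wells and 100% = reference inhibitor wells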
GDH-TPI counter-2 – inhibits GDH-TPI coupling enzymes, flagging Mtb FBA hits | inhibition, % at 1 µM | hit rate 81% among 5,600 | GDH-TPI coupled enzyme counterscreen, fluorescence | shares compounds with Mtb FBA inh; in the data active means inhibition above about 10%
GDH-TPI dose – counter-screen for M. tuberculosis FBA inhibitors: GDH-TPI dose response; shares compounds with Mtb FBA inh; GDH-TPI coupled enzyme assay, fluorescence, artifact counterscreen; IC50, µM; hit rate 79% among 170; call rule not given here
Starred values were filed as active, the others as inactive; ? = inconclusive; · = no result shown; + = active, no number. Unless noted, no stated cut-off is given here; in the data, active means inhibition above about 27%; inactive means the rest.

SMILES	Mtb betalactam	Mtb FBA inh	GDH-TPI counter-1	FadD28 FP inh	Mtb UGM inh	Rv3671c inh	Mtb FBA confirm	GDH-TPI counter-2	others
COc1cc(OC)c(N(C)S(=O)(=O)c2cccc(C(=O)OCC(=O)NCc3ccco3)c2)cc1Cl	1	-1	0	-2	1	-3	·	·
COCCN(C(=O)CSc1nnc(-c2ccc(F)cc2)n1N)c1c(N)n(CC(C)C)c(=O)[nH]c1=O	·	-4	-2	-1	·	·	·	·
Cc1ccc(C(=O)N/C(=C\c2cn(S(=O)(=O)N(C)C)c3ccccc23)C(=O)NCCCn2ccnc2)cc1	10	0	16	-2	-2	-8	·	·
Cn1nc(-c2ccc(Cl)cc2)c2cc(C(=O)NCCN3CCOCC3)sc21	14	34*	1	-6	3	-4	41*	26*
COc1ccc(S(=O)(=O)Cc2ccc(C(=O)NCc3ccco3)o2)cc1	-6	0	1	0	1	1	·	·
Cn1c(=O)nc2n(Cc3ccccc3)c3ccccc3cc-2c1=O	2	85*	7	-3	-3	-13	72*	52*
CCCCc1cc(=O)oc2cc(OCC(=O)NCC3CCC(C(=O)O)CC3)ccc12 (stereo unspecified)	3	21	11	0	-1	2	·	·
COc1cc(OC)cc(-c2c(C#Cc3ccsc3)c3cc(-c4cccc5[nH]ccc45)ccc3n2C)c1	-1	21	20	-3	1	-5	·	·
Nc1nc(N)c2cc(Sc3ccc(Cl)cc3)ccc2n1	·	68*	9	-7	·	·	64*	59*
O=C(O)CCn1c(-c2ccccc2)cc2ccccc21	-7	58*	-5	-3	-2	5	25	16*
Cc1c(O)ccc2c(=O)c(-c3nncn3-c3ccccc3)coc12	0	2	7	-1	2	0	·	·
Cc1ccc2nc3c(cc(C(=O)NCc4ccco4)c(=N)n3Cc3ccco3)c(=O)n2c1	9	42*	14	0	1	1	49*	36*
Cc1nc(NC(=O)C(C)(C)C)sc1-c1csc(N)n1	·	-2	-1	-3	·	·	·	·
Cc1ccc(S(=O)(=O)c2c(N)n(NC(=O)c3ccccc3C)c3nc4ccccc4nc23)cc1	1	39*	9	-2	0	-102	193*	143*
CC1(C(=O)NS(=O)(=O)c2ccc(Cl)cc2)CCN1C(=O)CCc1cccs1 (stereo unspecified)	·	4	6	0	·	·	·	·
COc1ccc(/C=N\NC(=O)c2ccccc2)cc1COc1ccccc1	-6	1	8	-5	-1	-1	·	·
O=c1cc(CN2CC=C(c3ccccc3)CC2)c2c(ccc3ccccc32)o1	-2	94*	13	-3	1	-9	114*	100*
Cc1nc(SCC(=O)N2CCCCCC2)c2c(=O)n(C)c(=O)n(CC(C)C)c2n1	·	-4	-5	1	·	·	·	·
OCCOCCNc1ncnc2sc(-c3ccccc3)cc12	15	32*	15	-8	3	-9	11	15*
COc1ccc(/C=C/c2c(-c3cccc(C)c3)oc3ccc(N4CCOCC4)cc23)cc1	-15	35*	27	-4	4	-1	103*	98*
CC1CCc2c(sc(Nc3nc4c(F)cccc4s3)c2C(N)=O)C1 (stereo unspecified)	63	28*	15	0	-1	1	113*	99*
N#Cc1nc(Cc2cccc3ccccc23)oc1NCc1ccco1	21	0	-2	-3	1	-8	·	·
O=C(c1ccc2nc3ccc(Cl)cc3c(=O)n2c1)N1CCC2(CC1)OCCO2	-12	40*	20	-2	-1	4	+	+
Cc1ccc(C(O)c2ncc(-c3cccc4ccccc34)[nH]2)c(C)c1 (stereo unspecified)	·	39*	-3	-5	·	·	+	+
O=c1c(-c2ccccc2)coc2c(CN3CCCC3)c(O)ccc12	-7	82*	15	-2	1	4	145*	123*
CCCCNC(=O)c1c(N)n(Cc2ccc3c(c2)OCO3)c2nc3ccccc3nc12	11	30*	18	2	3	-8	65*	55*
CCN(CC)C(=O)COc1ccc2c(c1)C(=O)CC(C)(C)O2	1	59*	9	-1	9	-3	87*	72*
